Bioassay records: PubChem, National Center for Advancing Translational Sciences (NCATS)
FUS suppressor: qHTS for Suppressors of FUS Proteinopathy: Primary screen using FUS-linked yeast assay. S. cerevisiae FUS-expressing, growth rescue, OD600, 24 h. Potency, µM (series often up to 76.6 µM), actives largely listed as activators. 390,000 compounds, 0.24% hits;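 note: plate controls were DMSO vehicle for no effect and reference control for full effect; nearly all actives have a fitted effect of over 55% in size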
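Galactose (2%) drives FUS expression in yeast precultured in raffinose; seeding density OD 0.005. Test compounds incubated 24hr at 30C and 99% humidity before absorbance at 600 nm was measured.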
ERG-DNA inh: qHTS for Small Molecule Inhibitors of the ERG Ets/DNA interaction. fluorescence polarization, His-ERG Ets domain / labelled DNA. Transcriptional regulator ERG (Homo sapiens), P11308. AID 624246, 2012. 370,000 compounds, 0.028% hits. Potency, µM (titrated, usually from 76.9 µM), inactives show top-dose FP activity, negative = inhibition, usual class: inhibitors; active = well fitted inhibition curve with a large enough effect in the polarisation, with a control signal flat; inconclusive = small, poorly fitted or top-dose-only effect, or effect the other way, or a change in a side signal; inactive = no such curve, though single readings can be large or run the other way; the % refers to the polarisation;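 note: polarization taken with two DNA probes labelled with fluorescein and Texas red; % of control where 0% means no effect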
Target sequence (P11308 whole entry, looked up, the tested form may be a part): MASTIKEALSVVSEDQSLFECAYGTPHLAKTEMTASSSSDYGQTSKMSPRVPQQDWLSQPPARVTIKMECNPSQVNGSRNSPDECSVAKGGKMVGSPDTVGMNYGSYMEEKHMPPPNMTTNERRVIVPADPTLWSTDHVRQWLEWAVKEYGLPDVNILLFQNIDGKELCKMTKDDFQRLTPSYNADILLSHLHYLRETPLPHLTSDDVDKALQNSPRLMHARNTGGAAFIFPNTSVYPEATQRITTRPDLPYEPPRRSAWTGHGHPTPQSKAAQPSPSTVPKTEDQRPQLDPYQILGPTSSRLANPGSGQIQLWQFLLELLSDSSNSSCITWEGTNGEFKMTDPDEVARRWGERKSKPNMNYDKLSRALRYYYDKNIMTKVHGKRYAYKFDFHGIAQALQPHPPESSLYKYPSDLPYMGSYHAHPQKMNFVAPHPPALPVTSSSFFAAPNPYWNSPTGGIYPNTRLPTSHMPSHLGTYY
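His-tagged ERG Ets domain (1 uM in the protein solution; 300mM KCl, 50mM Tris-HCl, 1mM EDTA, 1mM DTT, pH 7.5) received compound, then a probe mix of 5 nM fluorescein-DNA and 100nM Texas-615-DNA. Fluorescence polarization was read for both dyes.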
Mito fusion act: qHTS Assay for Small Molecule Inhibitors of Mitochondrial Division or Activators of Mitochondrial Fusion | S. cerevisiae fusion-defective mutant growth rescue, CellTiterGlo 48 h | Potency, µM (top dose mostly 46.1 µM), for the others: at the highest dose growth rescue (activation), hits mostly activators | 320,000 compounds, 0.23% hits | AID 485298, 2010; note: % of control where 0% means no effect; nearly all actives have a fitted effect of over 45% in size
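S. cerevisiae fusion-defective temperature-sensitive mutants (e.g. fzo1-1, mgm1-5) grown 48 h at 37C in YPEG (ethanol/glycerol non-fermentable) medium with 23 nl compound per well; growth rescue read as CellTiterGlo luminescence.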
TDP43 rescue: qHTS of TDP-43 Inhibitors; TDP-43 expressing yeast growth rescue, BacTiter-Glo, 24 h; AID 652104, 2013; Potency, µM (top dose mostly 46.1 µM), without a hit: at the highest dose growth rescue (activation), hits mostly activators; 410,000 compounds, 1.8% hits; note: % of control where 0% means no effect; nearly all actives have a fitted effect of over 50% in size
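Growth rescue of TDP-43-toxic yeast measured as ATP luminescence (BacTiter-Glo). Cells grown to mid-log in raffinose, induced in galactose at OD600=0.02, exposed to compound 24 hr at 30 deg C.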
aSyn yeast inh: qHTS of alpha-syn Inhibitors | Yeast expressing alpha-synuclein, growth rescue, BacTiter-Glo, 24 h | Potency, µM (highest dose often 46.1 µM), inactives show at the top dose growth rescue (activation), usual class: activators | 370,000 compounds, 0.14% hits; note: % of control where 0% means no effect; nearly all actives have a fitted effect of over 65% in size
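Galactose-induced alpha-syn yeast (OD600=0.02, raffinose-pregrown) + pinned cpd, 24 hr, 30 deg C; growth by BacTiter-Glo luminescence. Growth restoration scores as activation.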
Abeta rescue: qHTS for compounds that reverse cellular toxicity of Amyloid beta (A-beta) peptide in yeast: Primary Screen. yeast expressing A-beta42, growth rescue, OD600, 48 h; response scale: 0% DMSO, 100% iron-clioquinol control. Potency, µM (highest dose often 46.1 µM), usual class: activators. 410,000 compounds, 0.063% hits. AID 1347071, 2019; note: nearly all actives have a fitted effect of over 55% in size
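Growth rescue measured by 600 nm absorbance after 48 h yeast culture at 30 C with compound. Values normalized between DMSO and an equimolar ferric chloride plus clioquinol control.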
Active calls of the source: *; [ ] = remark or other dose. Only some compounds are listed: those with a hit (about 2.2% of all), similar ones and a draw of the others. Unless noted, calls come from the whole dose curve; as a rule, active = well fitted curve in the direction sought with a large enough effect; inconclusive = small, poorly fitted or top-dose-only effect, or another doubt; inactive = no such curve, though single readings can be large; an effect the other way counts as inactive or inconclusive. Potency is the fitted concentration of half-maximal effect.

CCOC(=O)C1=CNS(=O)(=O)NC1c1ccc(C[C@H](NC(=O)CNC(=O)CCc2ccccc2)C(N)=O)cc1 (some centres not stated) was read as FUS suppressor inactive, ERG-DNA inh -5%, TDP43 rescue 6%, aSyn yeast inh -3% and Abeta rescue inactive.
`O=C(Nc1cc(C(F)(F)F)ccc1N1CCCC1)c1ccc2c(c1)OCO2` gave FUS suppressor inactive, ERG-DNA inh -9%, Mito fusion act 3%, TDP43 rescue 18µM*, aSyn yeast inh -17% and Abeta rescue inactive.
`Clc1ccc2[nH]c(-c3ccccc3)cc2c1` gave FUS suppressor inactive, ERG-DNA inh 4%, Mito fusion act -2%, TDP43 rescue 11µM*, aSyn yeast inh -16% and Abeta rescue inconclusive.
`CCOc1ccccc1NC(=O)CN1C(=O)COc2ccc(C)cc21` gave FUS suppressor inactive, ERG-DNA inh -5%, Mito fusion act -4%, TDP43 rescue 11µM*, aSyn yeast inh -1% and Abeta rescue inactive.
For COc1ccc(C2(c3ccc(OC)cc3)NC(=O)N(CC(=O)NC3(C#N)CCCCC3)C2=O)cc1 the results were FUS suppressor 14µM*, ERG-DNA inh 1%, Mito fusion act -2%, TDP43 rescue -5%, aSyn yeast inh 1%[1.84 µM] and Abeta rescue inactive.
Screening Cc1ccc2c(c1)C=CC(C#N)N2C(=O)c1ccccc1 (configuration not stated) returned FUS suppressor inactive, ERG-DNA inh -10%, Mito fusion act -7%, TDP43 rescue 11%, aSyn yeast inh 16% and Abeta rescue inactive.
For CCc1ccccc1NC(=O)CSCc1cnn(-c2ccccc2)c1-n1cccc1 the results were FUS suppressor inactive, ERG-DNA inh 4%, TDP43 rescue 10% and Abeta rescue inactive.
O=C(c1cc(S(=O)(=O)N2CCN(c3ccccc3)CC2)ccc1Cl)N1CCCCCCC1 was read as FUS suppressor inactive, ERG-DNA inh 1%, Mito fusion act 14µM*, TDP43 rescue 7%, aSyn yeast inh 17% and Abeta rescue inactive.
For COc1ccc([C@H]2CC(=O)C=C(c3cc(Cl)ccc3C)C2)cc1 the results were FUS suppressor inactive, ERG-DNA inh -10%, Mito fusion act inconclusive, TDP43 rescue 20µM*, aSyn yeast inh 14% and Abeta rescue inconclusive.
Screening Cn1cnnc1SC/C(O)=C(\C#N)c1nc2ccccc2[nH]1 returned FUS suppressor inactive, ERG-DNA inh 7%, Mito fusion act -3%, TDP43 rescue 2%, aSyn yeast inh 8% and Abeta rescue inactive.
CCc1ccc(NC(=S)N(CCCN2CCOCC2)Cc2ccccn2)cc1 was read as FUS suppressor inactive, ERG-DNA inh -6%, Mito fusion act -7%, TDP43 rescue -13%, aSyn yeast inh 0% and Abeta rescue inactive.
`CCCOC(=O)c1ccc(NC(=O)c2cc(OC)c(OC)c(OC)c2Br)cc1` gave FUS suppressor inactive, ERG-DNA inh 1%, Mito fusion act 5%, TDP43 rescue 13µM*, aSyn yeast inh 6% and Abeta rescue inactive.
Screening CCN(c1ccc(C)cc1C)S(=O)(=O)c1nnc(NC(=O)CC(C)C)s1 returned FUS suppressor inactive, ERG-DNA inh 0%, TDP43 rescue 1% and Abeta rescue inactive.
`O=c1c2ccccc2nc(/C=C/c2ccc(Cl)cc2)n1CCO` gave FUS suppressor inactive, ERG-DNA inh -6%, Mito fusion act 26%, TDP43 rescue 11µM*, aSyn yeast inh 5% and Abeta rescue inactive.
For Cc1cc2n(n1)C(c1sccc1C)Nc1ccccc1-2 (configuration not stated) the results were FUS suppressor inactive, ERG-DNA inh -1%, Mito fusion act 13%, TDP43 rescue 18µM*, aSyn yeast inh -2% and Abeta rescue inactive.
For Cc1nnc(NC(=O)CSc2nc3c([nH]c4ccccc43)c(=O)n2-c2ccc(Cl)cc2)s1 the results were FUS suppressor inactive, ERG-DNA inh -1%, TDP43 rescue 22%, aSyn yeast inh 2% and Abeta rescue inactive.
Screening COc1ccc(NC(=O)CSc2ccc(-c3cccs3)nn2)cc1 returned FUS suppressor inactive, ERG-DNA inh -3%, TDP43 rescue -11% and Abeta rescue inactive.
`Cc1ccccc1C(=O)N1CCc2c([nH]c3ccccc23)C1C(F)(F)F` (configuration not stated) gave FUS suppressor inactive, ERG-DNA inh -8%, Mito fusion act 16%, TDP43 rescue 22µM*, aSyn yeast inh 13% and Abeta rescue inactive.
`O=C(NNc1nc2c(F)cccc2s1)c1ccc(F)cc1` gave FUS suppressor inactive, ERG-DNA inh 7%, Mito fusion act -2%, TDP43 rescue 10µM*, aSyn yeast inh 0% and Abeta rescue inactive.
For CCN(CC)c1nc(-c2ccc(C(C)(C)C)cc2)nc2ccccc12 the results were FUS suppressor inactive, ERG-DNA inh 7%, TDP43 rescue 11% and Abeta rescue inactive.
Cc1cc(Cl)ccc1NC(=S)NCc1ccc(F)cc1 was read as FUS suppressor inactive, ERG-DNA inh -3%, Mito fusion act -9%, TDP43 rescue 18µM*, aSyn yeast inh -8% and Abeta rescue inactive.
For Cc1ccc(C(=O)CSc2nnc(-c3ccccn3)n2-c2ccccc2)cc1 the results were FUS suppressor inactive.
Screening CCOC(=O)C1C(=O)C=C(c2ccc([N+](=O)[O-])cc2)CC1c1ccccc1 (configuration not stated) returned FUS suppressor inactive, ERG-DNA inh -2%, Mito fusion act inconclusive, TDP43 rescue 20µM*, aSyn yeast inh 9% and Abeta rescue inactive.
Screening Cc1cnc(NC(=O)CSc2nc3ccccc3s2)s1 returned FUS suppressor inactive, ERG-DNA inh 0%, Mito fusion act 5%, TDP43 rescue 14µM*, aSyn yeast inh 4% and Abeta rescue inactive.
